Here are results for 95 compounds from PubChem BioAssay AID1445 (SRMLSC, 2008).

The structures appear in SMILES notation. Several values for one entry are separate records, joined by “and”; a condition that tells them apart may be missing. Identical values can stand only once. About 910 (0.41%) of roughly 220,000 compounds were called active.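 The calls were made as follows: active = primary inhibition above the hit cutoff, then over 50% inhibition at one or more dose response concentrations (cut at about 23% in these data, passing the limit was not always enough); inconclusive = conflicting primary data, or primary hits not chosen for dose response; inactive = low primary inhibition, or under 50% at every dose.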 Many of the other results were omitted from the sample, so actives are more common in it than they were. Entries with a potency or affinity are not part of this list. Some compounds were tested as several samples or in several runs, with calls that do not always agree.

In this assay the target is Aminopeptidase N (Plasmodium falciparum (isolate 3D7)) (UniProt O96935). The assay can be described thus: malaria alanyl aminopeptidase activity blockers – biochemical, fluorogenic H-Leu-NHMec substrate, 1536-well (AID 1445).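 Also: plate controls were DMSO full reaction for no effect and no enzyme background for full effect.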 As to conditions: recombinant M1AAP, H-Leu-NHMec fluorogenic kinetic assay; at 30 µM, stronger effect = higher value unless noted.
Chain of Aminopeptidase N (Plasmodium falciparum (isolate 3D7)) (O96935 whole entry, looked up): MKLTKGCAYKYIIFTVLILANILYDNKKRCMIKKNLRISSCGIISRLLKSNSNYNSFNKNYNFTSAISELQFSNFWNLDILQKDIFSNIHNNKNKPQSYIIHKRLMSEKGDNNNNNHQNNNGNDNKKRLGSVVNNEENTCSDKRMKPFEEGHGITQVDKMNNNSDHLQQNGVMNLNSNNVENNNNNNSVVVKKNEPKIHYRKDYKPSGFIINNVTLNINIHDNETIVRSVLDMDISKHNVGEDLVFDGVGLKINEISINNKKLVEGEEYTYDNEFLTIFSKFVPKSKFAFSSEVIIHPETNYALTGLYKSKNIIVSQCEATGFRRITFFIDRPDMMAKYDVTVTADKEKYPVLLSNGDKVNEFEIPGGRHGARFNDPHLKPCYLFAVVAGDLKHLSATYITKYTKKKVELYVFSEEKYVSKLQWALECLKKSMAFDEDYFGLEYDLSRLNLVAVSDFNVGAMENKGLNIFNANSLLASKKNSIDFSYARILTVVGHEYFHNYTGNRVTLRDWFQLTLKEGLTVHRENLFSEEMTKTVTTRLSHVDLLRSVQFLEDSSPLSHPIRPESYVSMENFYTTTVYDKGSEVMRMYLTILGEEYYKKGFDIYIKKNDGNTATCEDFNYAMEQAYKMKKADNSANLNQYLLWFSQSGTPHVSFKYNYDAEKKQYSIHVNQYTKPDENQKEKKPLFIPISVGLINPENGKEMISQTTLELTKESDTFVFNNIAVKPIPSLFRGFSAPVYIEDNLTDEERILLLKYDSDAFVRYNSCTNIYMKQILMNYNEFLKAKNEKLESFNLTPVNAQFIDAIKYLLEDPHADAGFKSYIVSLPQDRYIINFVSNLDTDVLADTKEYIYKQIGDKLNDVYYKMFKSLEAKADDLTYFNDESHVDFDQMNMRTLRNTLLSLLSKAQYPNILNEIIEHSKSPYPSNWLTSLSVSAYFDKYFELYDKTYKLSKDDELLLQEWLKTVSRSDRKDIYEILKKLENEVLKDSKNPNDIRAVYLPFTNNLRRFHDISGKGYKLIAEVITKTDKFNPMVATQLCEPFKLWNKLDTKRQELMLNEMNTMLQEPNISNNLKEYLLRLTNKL
In the case of `CC(C)CN(C(=O)COC(=O)c1ccccc1Sc1ccccc1C#N)C1CCS(=O)(=O)C1` (stereo not given), the inhibition (commonly the change of the read-out against control, counted positive when it falls) was -1.64% (inactive).

On to `CCCCCOc1ccccc1C(=O)NCCC(=O)O`, for which the inhibition is 0.09% (inactive).

On to `COc1cc(/C=N/N=C2/NC(=O)C(CC(=O)O)S2)ccc1OCc1ccc(Cl)cc1` (stereo not given), for which the inhibition is 21.8% (inactive).

Take `Nc1c(C(=O)O)ccc2c1C(=O)c1ccccc1C2=O`: the inhibition is 4.92% (inactive).

As to `CCN(CC)Cc1ccc(NC(=O)c2sc3cc(Cl)ccc3c2Cl)cc1`, the inhibition was 5.72% (inactive).

As for `CCCc1nnc(NC(=O)CCC(=O)N2CCN(S(=O)(=O)c3ccc(C)cc3)CC2)s1`, the inhibition was 3.35% (inactive).

For the compound `Cc1cc(C)c(S(=O)(=O)N2CCN(C)CC2)c(C)c1`, the inhibition was 4.18% (inactive).

For `Oc1ccccc1CNc1cnc2ccccc2c1`, the inhibition was 9.27% (inactive).

As to `CS(=O)(=O)NN1C(=O)c2ccccc2NC12CCCC2`, the inhibition was 6.27% (inactive).

On to `CSc1ncccc1C(=O)OCC(=O)N(C)C`, for which the inhibition was 7.72% (inactive).

`O=C(O)c1cccc2c1C(=O)c1ccccc1C2=O`: the inhibition is 15.9% (inactive).

As to `CC(C)COc1ccc(/C=C2/Sc3ccccc3C2=O)cc1`, the inhibition is -0.23% (inactive).

On to `COc1cc(/C=C(/C#N)c2ccc(F)cc2)ccc1OCc1ccc(C(=O)O)o1`, for which the inhibition was 27.4% (active).

For the compound `Cc1cccc(N2CCN(Cc3cnc(Cl)s3)CC2C)c1` (stereo not given), the inhibition is 3.39% (inactive).

Take `CC(C)(C)NC(=O)COC(=O)c1nsc(Cl)c1Cl`: the inhibition is 0.52% (inactive).

Take `COc1cc(/C=C(\C#N)c2nc3ccc(C)cc3[nH]2)c([N+](=O)[O-])cc1OC`: the inhibition was 14.8% (inactive).

As for `CCOC(=O)C1(CCOc2ccccc2)CCN(Cc2cnc(C)[nH]2)CC1`, the inhibition was 6.06% (inactive).

On to `O=C(O)CC(C(=O)O)N1C(=O)/C(=C/c2ccc(-c3nc4ccccc4s3)o2)SC1=S` (stereo not given), for which the inhibition is 24.7% (active).

With `Cc1ccc(C(=O)NC(=S)NCC2CCCO2)cc1Br` (stereo not given), the inhibition is 3.05% (inactive).

As to `CCCc1nnc(NC(=O)NCCN2C(=O)C3C4C=CC(C4)C3C2=O)s1` (stereo not given), the inhibition is 0.7% (inactive).

Take `CCN1C(=O)[C@H]2[C@H]3[C@H](O)[C@H](O)C/C(=N\O[C@H](C)c4cn([C@H](CO)Cc5ccccc5)nn4)[C@@H]3CC[C@H]2C1=O`: the inhibition was -7.3% (inactive).

`Cc1nc(-c2ccccc2O)n(-c2ccccc2)n1`: the inhibition was 14.8% (inactive).

On to `COC(=O)C1=C(N)Oc2cc(C)n(C)c(=O)c2C1c1ccc(Cl)cc1` (stereo not given), for which the inhibition was -1.12% (inactive).

Take `Cc1cc(C)c2c3c(sc2n1)C1(CCSCC1)C(C#N)=C(N)O3`: the inhibition was 9.27% (inactive).

With `COc1ccc2ccccc2c1/C=N/O`, the inhibition was 6.62% (inactive).

With `COC(=O)C1=NN(C(=O)c2cccc(Cl)c2)C(O)(C(C)(C)C)C1` (stereo not given), the inhibition is 33.3% (inactive).

Consider `CC1(C)OC2OC(C(=O)N/N=C/c3ccccc3F)C3OC(C)(C)OC3C2O1` (stereo not given), for which the inhibition was -0.42% (inactive).

`CC(=O)Nc1ccccc1C(=O)C(=O)Nc1cccc(C(=O)NCc2ccc(C)cc2)c1`: the inhibition is 2.5% (inactive).

For `Cc1cccc(NC(=O)CN2C(=O)S/C(=C\c3ccc(-c4cccc(C(=O)O)c4C)o3)C2=O)c1`, the inhibition is 2.36% (inactive).

As to `COc1ccc(/C=C2/SC(=O)N(CCC(=O)Nc3ccccc3)C2=O)cc1OC`, the inhibition was -3.04% (inactive).

Regarding `COc1ccc(CCNC(=O)C(C)Sc2ccccc2)cc1OC` (stereo not given), the inhibition was -0.82% (inactive).

Regarding `Cc1ccc(S(=O)(=O)Nc2cccc(-c3cn4ccsc4n3)c2)cc1`, the inhibition was 7.08% (inactive).

For `CCCCCCC(=O)N(O)C1CC(=O)N(c2ccc(C)cc2)C1=O` (stereo not given), the inhibition was 35.5% (inactive).

As for `O=C1CC(N(O)C2CC(=O)N(Cc3ccccc3)C2=O)C(=O)N1Cc1ccccc1` (stereo not given), the inhibition was 6.83% (inactive).

`CCN1C(=O)/C(=C2\SC(=S)N(CCCOC)C2=O)c2ccccc21`: the inhibition was 0.63% (inactive).

Take `O=C(Nc1ccc(C(F)(F)F)cc1)c1ccccc1Br`: the inhibition is -2.21% (inactive).

`COC(=O)c1cc(=O)n(Cc2ccc3c(c2)OCO3)c(=Nc2ccccc2)s1`: the inhibition was 26.5% (active).

With `C=CCc1c(O)c(CC)cc2c(C)cc(=O)oc12`, the inhibition was 10.9% (inactive).

`N=C1/C(=C\c2coc3ccccc3c2=O)C(=O)N=C2SC=CN12`: the inhibition is 52.2% (inactive).

With `Cc1ccccc1OCC(=O)Nc1ccc2oc(=O)ccc2c1`, the inhibition is 16.6% (inactive).

On to `CN(C(=O)c1ccccc1)C1(C)CCS(=O)(=O)C1` (stereo not given), for which the inhibition was -2.77% (inactive).

Consider `NC(=O)Cn1nc([N+](=O)[O-])nc1Oc1ccccc1C(=O)N1CCOCC1`, for which the inhibition was 3.73% (inactive).

With `CC(=O)Oc1c(-c2ccco2)oc2ccccc2c1=O`, the inhibition is 30.4% (inactive).

For the compound `CCNC(=S)NNC(=O)c1ccncc1`, the inhibition is 0.26% (inactive).

Regarding `Cc1noc(NS(=O)(=O)c2ccc(NC(=O)c3ccc(N4C(=O)c5ccccc5C4=O)cc3)cc2)c1C`, the inhibition was -1.13% (inactive).

As to `N=c1c(C(=O)NCc2ccco2)cc2c(=O)n3ccccc3nc2n1CCc1ccccc1`, the inhibition was 9.03% (inactive).

Regarding `NS(=O)(=O)c1ccc(N/C=C\C(=O)c2ccncc2)cc1`, the inhibition is 13% (inactive).

On to `COc1cccc(Cn2cnc3c(NS(=O)(=O)c4ccc(Cl)cc4)c(C)c(C)cc32)c1`, for which the inhibition is 7.11% (inactive).

Consider `COc1cc(C(=O)Nc2ccc([N+](=O)[O-])cn2)cc(OC)c1OC`, for which the inhibition is 13.8% (inactive).

Take `CCOc1ccc(NC(=O)c2ccccc2OC)cc1`: the inhibition is 5.95% (inactive).

Regarding `COc1cc(NS(=O)(=O)c2ccc(NC(=S)NC(=O)c3ccco3)cc2)nc(OC)n1`, the inhibition is 16.3% (inactive).

In the case of `C=CCN(CC=C)S(=O)(=O)c1ccc(NC(=S)NC(=O)/C=C/c2ccccc2)cc1`, the inhibition was 9.4% (inactive).

As to `CC1CCCCN1C(=O)COc1ccc2ccc(=O)oc2c1` (stereo not given), the inhibition was -2.26% (inactive).

Regarding `O=C(CSc1nnc(CCc2nc3ccccc3[nH]2)n1-c1ccccc1)NCc1ccccc1`, the inhibition was -1.21% (inactive).

Take `CC(C)Cn1c(SCC(=O)N2CCN(C(=O)c3ccco3)CC2)nc2ccccc2c1=O`: the inhibition is 7.56% (inactive).

With `Cc1ccc2c(CNCc3ccco3)cc(=O)oc2c1`, the inhibition is 7.2% (inactive).

For `NS(=O)(=O)c1ccc(CCNC(=O)CSc2nc3ccsc3c(=O)n2CC(=O)O)cc1`, the inhibition was 2.18% (inactive).

On to `Cc1cc(C)nc(SCC(=O)N/N=C/c2cccn2-c2ccc(O)cc2)n1`, for which the inhibition was 8.99% (inactive).

`CC(=O)c1ccc(-c2ccc(/C=C(/Sc3n[nH]c(C)n3)C(=O)O)o2)cc1`: the inhibition was 5.19% (inactive).

Turning to `CCc1cc2c(=O)c(-c3nc4ccccc4n3C)c(C)oc2c(CN(CC)CC)c1O`, the inhibition was 6.03% (inactive).

As to `Cn1cccc1/C=C1\SC(=S)N(NC(=O)c2ccccc2Cl)C1=O`, the inhibition is 17.9% (inactive).

With `COc1cccc(CNc2cnc3ccccc3c2)c1O`, the inhibition is 2.44% (inactive).

For the compound `Nc1nnc(CC(=O)N/N=C/c2ccc([N+](=O)[O-])cc2)s1`, the inhibition is 9.02% (inactive).

As for `Clc1ccc(-c2nc(-c3cc4cc(Cl)ccc4o3)cs2)cc1`, the inhibition was 2.11% (inactive).

`O=C(O)c1cc(-c2ccco2)nc2ccc(Br)cc12`: the inhibition was 5.53% (inactive) and 27.5% (active).

In the case of `O=C(Nc1ccc(F)cc1)c1ccccc1S(=O)(=O)c1ccccc1[N+](=O)[O-]`, the inhibition was 10.1% (inactive).

For `CCOC(=O)c1sc2nc3c(SCC(=O)O)cc(C(=O)c4ccccc4O)cn3c(=O)c2c1C`, the inhibition is 9.02% (inactive).

As for `Cc1cccc(C)c1OCc1nc2ccccc2c(=O)n1/N=C/c1c[nH]c2ccccc12`, the inhibition was 5.57% (inactive).

For `Cc1ccc(Cn2ccc(NC(=O)c3noc4c3CCc3ccccc3-4)n2)cc1`, the inhibition was 8.24% (inactive).

Take `COC(=O)[C@@H]1CC[C@H](C)[C@@H](c2ccc(C)cc2)N1C(=O)c1ccc(/C=N/OC[C@@H](O)[C@H]2O[C@@H]3OC(C)(C)O[C@@H]3[C@H]2O)cc1`: the inhibition is 7.48% (inactive).

`O=C1CS/C(=C/C(=O)c2ccccc2)N1`: the inhibition was 25.3% (active).

As to `CCc1nc(NCc2ccco2)c2oc3ccccc3c2n1`, the inhibition is 2.95% (inactive).

As to `COc1cc(/C=C2\SC(c3ccc(C)cc3)=NC2=O)cc(OC)c1O`, the inhibition is 19.7% (inactive).

As for `CC(C)c1ccc(-c2nnc(N)s2)cc1`, the inhibition is -1.69% (inactive).

For the compound `COc1ccc(NC(=O)c2oc3ccccc3c2NC(=O)C(C)(C)C)cc1`, the inhibition is 6.73% (inactive).

With `CC1CCCCN1Cc1c(O)ccc2c(=O)c(-c3nc4ccccc4s3)c(N)oc12` (stereo not given), the inhibition is 17.1% (inactive).

Turning to `CCOc1c(OC(C)=O)ccc(/C=C2\N=C(SCC)SC2=O)c1[N+](=O)[O-]`, the inhibition was 9.88% (inactive).

As for `CCCCn1c(NS(=O)(=O)c2ccccc2)c(S(=O)(=O)c2ccc(C)cc2)c2nc3ccccc3nc21`, the inhibition is -1.2% (inactive).

Consider `COc1ccc(-n2c(SCC(=O)NCc3ccco3)nnc2-c2c[nH]c3ccccc23)cc1`, for which the inhibition is 3.42% (inactive).

With `O=C1c2ccccc2C(=O)N1n1c(=O)[nH]c2ccccc2c1=O`, the inhibition is 2.13% (inactive).

Turning to `CC(=O)Nc1ccccc1-c1nc2ccc(C(=O)N3CCN(c4ccccc4)CC3)cc2[nH]c1=O`, the inhibition is 28% (active).

On to `CC(C)NC(=O)c1sc2nc(-c3cccs3)cc(-c3cccs3)c2c1N`, for which the inhibition was 24.2% (active).

For `Cn1c(Sc2ccccc2Cl)c(C=O)c2ccccc21`, the inhibition is 3.59% (inactive).

As to `CCCCNC(=O)C1CCN(S(=O)(=O)c2cnc[nH]2)CC1`, the inhibition was 14.7% (inactive).

In the case of `O=c1[nH]c(Cc2ccccc2Cl)nc2ccccc12`, the inhibition is -2.4% (inactive).

Take `Cc1noc(C)c1S(=O)(=O)N1CCCC(C(=O)N2CCN(C3CCCCC3)CC2)C1` (stereo not given): the inhibition was 8.08% (inactive).

In the case of `COc1ccc(/C=N/NC(=O)c2ccc(N)cc2)cc1Cn1cc([N+](=O)[O-])cn1`, the inhibition was 16.6% (inactive).

With `CSc1ccc(C2C(C#N)=C(N)Oc3c2ccc(=O)c2c(C)oc(C)c32)cc1` (stereo not given), the inhibition was 23.3% (active).

Regarding `COc1ccc(NC(=O)CN2C(=O)c3ccccc3Sc3ccc(C(=O)N4CCOCC4)cc32)c(OC)c1`, the inhibition was 9.02% (inactive).

In the case of `CCO[C@@H]1OC(C(=O)N2CCOCC2)=C[C@H](c2ccc(C(F)(F)F)cc2)[C@H]1CCCO`, the inhibition is 2.16% (inactive).

Turning to `CC(C)Oc1ccc2ccccc2c1C=O`, the inhibition is 23.8% (active).

As for `COc1ccc(/C=C/C(=O)Nc2sc(Cc3ccccc3)c(C)c2C(N)=O)cc1`, the inhibition is 10.2% (inactive).

As for `COc1cccc(C(=O)/C(C#N)=N/Nc2cccc(-c3ccnc(C)n3)c2)c1`, the inhibition was 8.84% (inactive).

Regarding `Clc1ccc(/C=N\Nc2ccccc2)cc1`, the inhibition is 4.31% (inactive).

With `COc1c(C)cc(C(=O)C2CCCN(C(=O)c3cccc(F)c3)C2)cc1C` (stereo not given), the inhibition is 0.9% (inactive).
